# “And” between values parts separate entries of the source, which are not always exact repeats. Identical values can stand only once. Inconclusive results are not listed. The source holds several records for some structures; these can differ, active in one and inactive in another. The source made the active and inactive calls. Unless noted, the call rests on the fitted dose curve; in most records, active means well fitted curve in the direction sought with a large enough effect in the repeat runs; inconclusive means weak or mixed curves; inactive means no such curve, though single readings can be large; an effect the other way counts as inactive or inconclusive.
# Experiments:
# [1] = qHTS assay to identify small molecule agonists of the vitamin D receptor (VDR) signaling pathway - cell viability counter screen (AID 743224); further: nearly all actives have a fitted effect of over 50% in size; further: potency means the concentration at half of the fitted maximal effect
# Summary of the method: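 Luminescence from CellTiter-Glo, read after 30 min at room temperature, reports viability of VDR-bla cells treated with compounds for 16 h at 37C in the wells used for the beta-lactamase FRET read.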
# [2] = qHTS assay to identify small molecule antagonists of the vitamin D receptor (VDR) signaling pathway - cell viability counter screen (AID 743225); further: nearly all actives have a fitted effect of over 50% in size; further: potency means the concentration at half of the fitted maximal effect
# Summary of the method: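 Cytotoxicity counter screen read by CellTiter-Glo luminescence (30 min, room temperature) in the same wells as the VDR-bla antagonist readout. HEK 293T VDR-UAS-bla cells had 16 h at 37C with compound and 3 nM (final) 1-alpha,25-dihydroxyvitamin D3, then 2 h with FRET substrate.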
# [3] = qHTS assay to identify small molecule agonists of the endoplasmic reticulum stress response signaling pathway - cell viability counter screen (AID 1159517; calls by dose curve; further: nearly all actives have a fitted effect of over 50% in size; further: potency means the concentration at half of the fitted maximal effect)
# Summary of the method: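 Luminescence readout: CellTiter-Glo, 30 min RT, same wells as the ESRE-bla reporter read. HeLa ESRE-bla, 1,500 cells/well, o/n 37 C; cpd 5 hr 37 C/5% CO2.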
# [4] = qHTS assay to identify small molecule antagonists of the retinoid-related orphan receptor gamma (ROR-gamma) signaling pathway - cell viability counter screen (AID 1159520); further: nearly all actives have a fitted effect of over 50% in size; further: potency means the concentration at half of the fitted maximal effect
# Summary of the method: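 Tet-on ROR gamma CHO cells (1,000/well) were plated 4 hr, given compounds in DMSO for 2 hr at 37 C, then induced with 1 uM final doxycycline for 16 hr. Viability was read as ATP by CellTiter-Glo luminescence after 30 min.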
# [5] = molecular target: Nuclear receptor ROR-gamma (Homo sapiens) (UniProt P51449); assay: qHTS assay to identify small molecule antagonists of the retinoid-related orphan receptor gamma (ROR-gamma) signaling pathway (AID 1159521; further: nearly all actives have a fitted effect of over 50% in size; further: potency means the concentration at half of the fitted maximal effect)
# Summary of the method: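 Antagonist read-out: drop in luminescence (ONE-Glo) from an RORE-LUC reporter in CHO cells with doxycycline-inducible ROR-gamma; 2 hr compound pretreatment, 1 uM doxycycline, 16 hr incubation at 37 C.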
# [6] = qHTS assay to identify small molecule agonists of the AP-1 signaling pathway - cell viability counter screen (AID 1159525; calls by dose curve; further: nearly all actives have a fitted effect of over 55% in size; further: potency means the concentration at half of the fitted maximal effect)
# Summary of the method: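 ME-180 AP-1-bla, 2500 cells/well, Opti-MEM + 0.5% dialyzed FBS; overnight 37 °C; cpd 15-pt titration, 5 h 37 °C; CellTiter-Glo 30 min RT; luminescence read; normalised to TOAB and DMSO controls.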
# [7] = qHTS assay to identify small molecule agonists of the RXR signaling pathway - cell viability counter screen (AID 1159529); further: nearly all actives have a fitted effect of over 50% in size; further: potency means the concentration at half of the fitted maximal effect
# Summary of the method: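 CellTiter-Glo luminescence gave viability in the wells also read for beta-lactamase. Cells (RXR-alpha-UAS-bla HEK 293T, 2% charcoal-stripped FBS medium) had 5 hr plating, then 16 hr compound exposure at 37 C; tetraoctyl ammonium bromide served as positive control.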
# [8] = qHTS assay to identify small molecule antagonists of the retinoic acid receptor (RAR) signaling pathway (AID 1159552; further: nearly all actives have a fitted effect of over 50% in size; further: potency means the concentration at half of the fitted maximal effect)
# Summary of the method: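 Luminescent RARE reporter read-out in C3RL4 cells: 6 hr co-treatment at 37 C of test compounds with retinol at 1 uM final. Cells plated overnight beforehand; luciferase reagent incubated 30 min at room temperature before reading.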
# [9] = qHTS assay to identify small molecule agonists of the NFkB signaling pathway - cell viability counter screen (AID 1159515; calls by dose curve; further: nearly all actives have a fitted effect of over 55% in size; further: potency means the concentration at half of the fitted maximal effect)
# Summary of the method: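 Luminescence from CellTiter-Glo (30 min, room temperature) gives viability, measured in the same wells as the beta-lactamase reporter read. Cells were NFkB-bla ME-180, 2,000 per well, treated 5 hr with compounds.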
# [10] = molecular target: Retinoic acid receptor RXR-alpha (Homo sapiens) (UniProt P19793); assay: qHTS assay to identify small molecule agonists of the RXR signaling pathway (AID 1159527; calls by dose curve; further: nearly all actives have a fitted effect of over 35% in size)
# Summary of the method: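 Agonist-mode beta-lactamase reporter assay: HEK 293T RXR-alpha-UAS-bla cells treated 16 hr at 37 C with compounds, 9-cis retinoic acid as positive control. LiveBLAzer FRET substrate, 405 nm excitation, 460/530 nm emission.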
# [11] = qHTS assay to identify small molecule antagonists of the retinoid acid receptor (RAR) signaling pathway - cell viability counter screen (AID 1159551); further: nearly all actives have a fitted effect of over 35% in size; further: potency means the concentration at half of the fitted maximal effect
# Summary of the method: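 Luminescent ATP quantitation (CellTiter-Glo) gave cell viability in C3RL4 cells exposed to test chemicals for 6 h at 37 C alongside 1 uM final retinol.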
# [12] = qHTS assay to identify small molecule antagonists of the estrogen related receptor (ERR) signaling pathway - cell viability counter screen (AID 1224818);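 further: potency means the concentration at half of the fitted maximal effect; viability measured after 17.5 h of compound exposure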
# Summary of the method: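 Multiplexed counter screen to separate cytotoxic compounds from true ERR modulators. ERR cells received DMSO-dissolved compounds after a 6 h pre-incubation, were exposed 17.5 h at 37 C, then assayed with CellTiter-Fluor fluorescence.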
# [13] = qHTS assay to identify small molecule antagonists of the estrogen related receptor (ERR) signaling pathway (AID 1224819)
# Summary of the method: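 Seed ERR cells 2,000/well; rest 6 h at 37 C/5% CO2; pin compounds in DMSO; incubate 18 h at 37 C; add One-Glo; wait 30 min at room temperature; measure luminescence.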
# [14] = qHTS assay to identify small molecule agonists of the estrogen related receptor (ERR) signaling pathway (AID 1224820); further: potency means the concentration at half of the fitted maximal effect
# Summary of the method: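 ERR reporter cells (NTP line) plated 2,000/well, incubated 6 h at 37 C/5% CO2, then pinned with compounds in DMSO and held 18 h at 37 C. One-Glo added; luminescence read after 30 min at room temperature.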
# [15] = tested on: estrogen-related receptor alpha (ERRalpha) with PGC-1alpha coactivator, human; assay: qHTS assay to identify small molecule antagonists of the estrogen related receptor signaling pathway with the pleiotropic PPARgamma coactivator (PGC) (AID 1224821; calls by dose curve)
# Summary of the method: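 Cells engineered for PGC/ERR signalling (line from NTP) were plated 6 h at 37 C/5% CO2, then exposed to DMSO-dissolved compound for 18 h at 37 C. Luciferase activity was read by One-Glo luminescence after 30 min at room temperature.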
# [16] = qHTS assay to identify small molecule agonists of the estrogen related receptor signaling pathway with the pleiotropic PPARgamma coactivator (PGC) (AID 1224823); further: potency means the concentration at half of the fitted maximal effect
# Summary of the method: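 PGC/ERR reporter cells were seeded, rested 6 h at 37 C/5% CO2, then exposed to compounds in DMSO by pin transfer for 18 h at 37 C. Luciferase activity was read as luminescence after One-Glo reagent and 30 min at room temperature.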
# [17] = qHTS assay to identify small molecule agonists of the AP-1 signaling pathway (AID 1159526; calls by dose curve)
# [18] = qHTS assay to identify small molecule agonists of the retinoic acid receptor (RAR) signaling pathway (AID 1159553)
# Summary of the method: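 Luminescence from a RARE-driven luciferase reporter in C3RL4 cells served as the read-out, measured after 30 min with detection reagent at room temperature. Compounds in DMSO were applied for 6 hr at 37 C following overnight seeding.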
# Retinoic acid receptor RXR-alpha (Homo sapiens), sequence (P19793 whole entry, looked up): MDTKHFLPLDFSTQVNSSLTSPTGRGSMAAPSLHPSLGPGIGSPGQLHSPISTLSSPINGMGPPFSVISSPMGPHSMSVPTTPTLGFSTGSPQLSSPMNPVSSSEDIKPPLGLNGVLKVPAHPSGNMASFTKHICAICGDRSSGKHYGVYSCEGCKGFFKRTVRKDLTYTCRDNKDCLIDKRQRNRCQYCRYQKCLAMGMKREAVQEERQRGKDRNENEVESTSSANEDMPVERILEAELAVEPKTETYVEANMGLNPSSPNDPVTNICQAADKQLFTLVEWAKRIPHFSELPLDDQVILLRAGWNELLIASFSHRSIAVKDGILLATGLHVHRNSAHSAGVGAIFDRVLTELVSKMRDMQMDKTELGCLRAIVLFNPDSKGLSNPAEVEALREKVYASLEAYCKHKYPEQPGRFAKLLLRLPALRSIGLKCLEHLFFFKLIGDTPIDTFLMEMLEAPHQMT
compound,measurement,setting,value
CCN1CCC2(CC1)COc1cc3c(cc12)N(C(=O)c1ccc(-c2ccc(-c4nnc(C)o4)cc2C)cc1)CC3,Potency,[1],35.9 µM (active)
same,Potency,[2],20.2 µM (active)
same,Potency,[3],50.7 µM (active)
same,Potency,[4],28.3 µM (active)
same,Potency,[5],2000 nM (active)
same,Potency,[6],45.2 µM (active)
same,Potency,[7],3.59 µM (active)
same,Potency,[8],56.4 µM (active)
CCOP(=S)(OCC)Oc1cc(C)nc(N(CC)CC)n1,Potency,[9],inactive
same,Potency,[4],inactive
same,Potency,[5],inactive
same,Potency,[6],inactive
same,Potency,[10],inactive
same,Potency,[11],inactive
CCC[CH2][Sn]([CH2]CCC)([CH2]CCC)[O][Sn]([CH2]CCC)([CH2]CCC)[CH2]CCC,Potency,[1],0.603 µM (active)
same,Potency,[2],0.852 µM (active)
same,Potency,[9],0.24 µM (active)
same,Potency,[4],0.336 µM (active)
same,Potency,[5],168 nM (active)
same,Potency,[6],0.537 µM (active)
same,Potency,[7],0.479 µM (active)
same,Potency,[11],1.5 µM (active)
Nc1ccc(N=Nc2ccccc2)cc1,Potency,[9],inactive
same,Potency,[4],inactive
same,Potency,[5],inactive
same,Potency,[6],inactive
same,Potency,[7],inactive
same,Potency,[11],inactive
same,Potency,[8],inactive
same,Potency,[12],31.8 µM (active)
same,Potency,[13],inactive
same,Potency,[14],10.1 µM (active)
same,Potency,[15],inactive
same,Potency,[16],14.2 µM (active)
CCC(C)Nc1c([N+](=O)[O-])cc(C(C)(C)C)cc1[N+](=O)[O-] (centres undefined),Potency,[2],inactive
same,Potency,[9],inactive
same,Potency,[3],inactive
same,Potency,[5],inactive
same,Potency,[6],inactive
same,Potency,[17],inactive
same,Potency,[11],inactive
same,Potency,[8],inactive
Cc1ccc([N+](=O)[O-])[c]2c1[O][Hg]2,Potency,[1],3.76 µM (active)
same,Potency,[2],3.01 µM (active)
same,Potency,[9],6.01 µM (active)
same,Potency,[3],23.9 µM (active)
same,Potency,[4],1.19 µM (active)
same,Potency,[5],376 nM (active)
same,Potency,[7],3.01 µM (active)
same,Potency,[11],6.68 µM (active)
same,Potency,[8],1.5 µM (active)
CN1CCc2cc3c(cc2C1O)OCO3 (centres undefined),Potency,[2],inactive
same,Potency,[9],inactive
same,Potency,[4],inactive
same,Potency,[5],inactive
same,Potency,[6],inactive
same,Potency,[17],inactive
same,Potency,[7],inactive
same,Potency,[11],inactive
CC(=O)[O][Pb]([c]1ccccc1)([c]1ccccc1)[c]1ccccc1,Potency,[1],1.55 µM (active)
same,Potency,[2],0.977 µM (active)
same,Potency,[9],0.871 µM (active)
same,Potency,[4],0.77 µM (active)
same,Potency,[5],193 nM (active)
same,Potency,[6],15.5 µM (active)
same,Potency,[7],2.45 µM (active)
same,Potency,[11],9.69 µM (active)
same,Potency,[8],0.486 µM (active)
O=S1OCC2C(CO1)C1(Cl)C(Cl)=C(Cl)C2(Cl)C1(Cl)Cl (centres undefined),Potency,[1],38.9 µM (active)
same,Potency,[2],inactive
same,Potency,[9],55 µM (active)
same,Potency,[3],55 µM (active)
same,Potency,[4],54.5 µM (active)
same,Potency,[5],43.3 µM (active) and 61.1 µM (active)
same,Potency,[7],48.9 µM (active)
same,Potency,[11],54.5 µM (active)
same,Potency,[8],48.6 µM (active) and 54.4 µM (active)
O=[N+]([O-])c1cc(C(F)(F)F)c(Cl)c([N+](=O)[O-])c1Nc1ncc(C(F)(F)F)cc1Cl,Potency,[1],4.9 µM (active)
same,Potency,[2],6.92 µM (active)
same,Potency,[9],11 µM (active)
same,Potency,[3],12.3 µM (active)
same,Potency,[4],4.86 µM (active)
same,Potency,[5],1370 nM (active)
same,Potency,[6],11 µM (active)
same,Potency,[7],7.76 µM (active)
same,Potency,[11],54.5 µM (active)
same,Potency,[8],30.6 µM (active)
CCCCc1ccccc1,Potency,[1],inactive
same,Potency,[2],inactive
same,Potency,[9],inactive
same,Potency,[3],inactive
same,Potency,[4],inactive
same,Potency,[5],inactive
same,Potency,[6],inactive
same,Potency,[7],inactive
same,Potency,[11],inactive
CCOP(=O)(OCC)Oc1nc(Cl)c(Cl)cc1Cl,Potency,[1],4.34 µM (active)
same,Potency,[9],inactive
same,Potency,[3],inactive
same,Potency,[4],inactive
same,Potency,[5],48300 nM (active)
same,Potency,[6],inactive
same,Potency,[11],inactive
same,Potency,[8],inactive
same,Potency,[18],inactive
N#CC(C#N)=NNc1cccc(Cl)c1,Potency,[2],8.71 µM (active)
same,Potency,[9],inactive
same,Potency,[3],inactive
same,Potency,[4],2.73 µM (active)
same,Potency,[5],486 nM (active)
same,Potency,[6],inactive
same,Potency,[11],inactive
same,Potency,[8],2.73 µM (active)
CC(C)[C@@H](Nc1ccc(C(F)(F)F)cc1Cl)C(=O)OC(C#N)c1cccc(Oc2ccccc2)c1 (some centres undefined),Potency,[1],inactive
same,Potency,[2],inactive
same,Potency,[9],inactive
same,Potency,[3],inactive
same,Potency,[4],inactive
same,Potency,[5],inactive
same,Potency,[6],inactive
same,Potency,[7],inactive
same,Potency,[11],inactive
same,Potency,[8],inactive
CCCCCCCCCCCCCCn1cc[n+](C)c1,Potency,[1],8.72 µM (active) and 24.3 µM (active) and inactive
same,Potency,[2],27.6 µM (active) and 43.2 µM (active) and inactive
same,Potency,[9],inactive
same,Potency,[3],6.18 µM (active) and 19.3 µM (active) and inactive
same,Potency,[4],27.4 µM (active) and 34 µM (active) and inactive
same,Potency,[6],49.1 µM (active) and 48.5 µM (active) and inactive
same,Potency,[10],inactive
same,Potency,[7],19.5 µM (active)
same,Potency,[11],54.6 µM (active) and 60.4 µM (active)
same,Potency,[8],13.7 µM (active) and 24.1 µM (active) and inactive
same,Potency,[18],inactive

# Reference: PubChem BioAssay (Tox21)
